The values below come from PubChem BioAssay (EPA / NIEHS).

Records with an inconclusive call do not appear. Some compounds were tested as several samples or in several runs, with calls that do not always agree. Calls of active or inactive are those of the source. The calls were made as follows: active = hit-call score of the fitted dose curve at least 0.9, where 1 is the maximum; inconclusive = response in the unintended direction; inactive = score below 0.9.

Test [1] addresses human Peroxisome Proliferator-activated Receptor alpha (PPARa), PPARA (gene 5465) (UniProt Q07869). As to the kind of experiment: NVS_NR_hPPARa: NovaScreen (NVS) Nuclear Receptor Binding Assay for human Peroxisome Proliferator-activated Receptor alpha (PPARa) (AID 2283359).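 Also: activity means loss of TR-FRET signal versus DMSO baseline.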 An outline of the steps:
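TR-FRET signal measured at 1 h post-dosing; loss-of-signal versus DMSO negative control taken as activity. Extracted gene-protein, cell-free format. Initial single-point duplicates at 25 uM, then concentration-response retests.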

Test [2] concerns the target PGR (gene 5241) (UniProt P06401). The test can be described thus: NVS_NR_hPR: NovaScreen (NVS) Nuclear Receptor Binding Assay for human Progestron Receptor (PR) (AID 2283360).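 Also: active means loss of bound radioligand signal versus DMSO baseline.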 In outline: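 Cell-free radioligand binding using receptor protein extracted from T47D cells, read by scintillation counting 18 hours after dosing. Loss of signal relative to DMSO baseline indicates displacement; primary screen single concentration 25 uM in duplicate, actives followed in concentration series.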

Test [3] addresses human Thyroid Receptor Alpha (TRa), THRA (gene 7067) (UniProt P10827). The test can be described thus: NVS_NR_hTRa_Antagonist: NovaScreen (NVS) Nuclear Receptor Binding Assay for human Thyroid Receptor Alpha Antagonism (TRa) (AID 2283362).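 Also: activity is loss of signal relative to DMSO baseline.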 An outline of the steps:
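Extracted protein, cell-free; 1 h incubation after dosing; AlphaLISA chemiluminescence binding readout. DMSO = baseline/neg ctrl; signal loss = activity. Primary: duplicate, 25 uM; secondary: conc. series on actives.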

Test [4] has as its target Nuclear receptor subfamily 1 group I member 2 (Homo sapiens) (UniProt O75469). As to the kind of experiment: NVS_NR_hPXR: NovaScreen (NVS) Nuclear Receptor Binding Assay for human Pregnane X Receptor (PXR) (AID 2283365).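 Also: a drop in FRET signal versus DMSO baseline means the compound binds.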 An outline of the steps:
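Human PXR protein, cell-free; compound added, incubated 2 h, TR-FRET read. Signal decrease vs DMSO = binding. Screened 25 uM duplicate, actives re-run as dilution series.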

The target in test [5] is Peroxisome proliferator-activated receptor gamma (Homo sapiens) (UniProt P37231). The test can be described thus: NVS_NR_hPPARg: NovaScreen (NVS) Nuclear Receptor Binding Assay for human Peroxisome Proliferator-activated Receptor gamma (PPARg) (AID 2283370). In outline: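 Chemicals were tested first in duplicate at 25 uM, then in concentration series if active. Binding to cell-free PPARg protein was measured by fluorescence polarization after 2 h, with loss of signal scored against DMSO.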
Sequence of Peroxisome proliferator-activated receptor gamma (Homo sapiens) (P37231 whole entry, looked up): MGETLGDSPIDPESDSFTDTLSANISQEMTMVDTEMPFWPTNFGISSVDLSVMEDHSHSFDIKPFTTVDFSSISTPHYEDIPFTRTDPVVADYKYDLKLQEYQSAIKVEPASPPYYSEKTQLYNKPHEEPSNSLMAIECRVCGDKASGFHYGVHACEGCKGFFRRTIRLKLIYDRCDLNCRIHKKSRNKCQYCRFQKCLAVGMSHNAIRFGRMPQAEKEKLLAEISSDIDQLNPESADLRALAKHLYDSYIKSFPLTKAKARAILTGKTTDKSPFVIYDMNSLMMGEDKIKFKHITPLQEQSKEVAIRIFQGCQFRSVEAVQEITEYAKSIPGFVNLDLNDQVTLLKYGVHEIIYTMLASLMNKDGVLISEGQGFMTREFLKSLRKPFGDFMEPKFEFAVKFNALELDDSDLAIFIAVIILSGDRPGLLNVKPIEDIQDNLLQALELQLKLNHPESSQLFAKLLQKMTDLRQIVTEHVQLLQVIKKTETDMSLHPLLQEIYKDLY

In test [6] the target is human Norepinephrine Transporter (NET), SLC6A2 (gene 6530) (UniProt P23975). The test can be described thus: NVS_TR_hNET: NovaScreen (NVS) Transporter Assay for human Norepinephrine Transporter (NET) (AID 2283377).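 Also: cell-free membrane protein extracted from CHO cells expressing human NET.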 In outline: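 CHO cell extracts expressing the transporter; tritiated or iodinated tracer displaced competitively; filtration plus scintillation readout at 1 h. Single-point duplicates at 25 uM, concentration series for follow-up; activity = signal drop relative to DMSO.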

Test [7] concerns the target Retinoic acid receptor alpha (Homo sapiens) (UniProt P10276). As to the kind of experiment: NVS_NR_hRAR_Antagonist: NovaScreen (NVS) Nuclear Receptor Binding Assay for human Retinoic Acid Alpha Receptor Antagonism (RAR) (AID 2283358). In outline:
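Read-out: time-resolved FRET binding signal, 2 h post-dose, cell-free extracted protein. Antagonism scored as signal loss versus DMSO negative control. Primary single-concentration screen at 25 uM in duplicate; concentration series for actives.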

The target in test [8] is Estrogen receptor beta (Homo sapiens) (UniProt Q92731). The test can be described thus: OT_ER_ERbERb_1440: Odyssey Thera (OT) 24-hour HEK293T Protein-Complementation Assay for Estrogen Receptor-beta/-beta Homodimer (AID 2283380).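 Also: scored as signal increase over DMSO baseline for both agonists and antagonists.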 An outline of the steps: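 HEK293T cells stably expressing ER beta LBD (aa 310-547) homodimer fragment-complementation reporter, dosed 24 h. Cells formaldehyde-fixed, Draq5-stained; gain in nuclear (agonist) or nuclear plus cytoplasmic (antagonist) fluorescence versus DMSO read by laser scanning cytometry.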
Sequence of Estrogen receptor beta (Homo sapiens) (Q92731 whole entry, looked up, the tested form may be a part): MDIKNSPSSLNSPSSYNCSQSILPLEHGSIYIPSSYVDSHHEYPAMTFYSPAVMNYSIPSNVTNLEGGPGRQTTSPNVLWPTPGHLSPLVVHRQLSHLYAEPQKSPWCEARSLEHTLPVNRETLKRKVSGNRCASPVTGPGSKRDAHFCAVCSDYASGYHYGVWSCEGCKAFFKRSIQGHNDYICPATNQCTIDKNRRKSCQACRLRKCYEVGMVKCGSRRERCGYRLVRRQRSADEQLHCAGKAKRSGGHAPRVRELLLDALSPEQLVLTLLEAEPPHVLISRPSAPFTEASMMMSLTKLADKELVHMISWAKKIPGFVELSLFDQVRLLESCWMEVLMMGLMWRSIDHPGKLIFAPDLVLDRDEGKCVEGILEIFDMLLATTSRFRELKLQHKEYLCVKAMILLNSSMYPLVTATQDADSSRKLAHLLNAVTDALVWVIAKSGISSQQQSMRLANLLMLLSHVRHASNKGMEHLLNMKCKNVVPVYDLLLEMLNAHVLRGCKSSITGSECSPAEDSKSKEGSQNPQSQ

In test [9] the target is guinea pig Sigma Receptor, Non-selective Binding, SIGMAR1 (gene 100135589) (UniProt Q60492). The test can be described thus: NVS_OR_gSIGMA_NonSelective: NovaScreen (NVS) Nuclear Receptor Binding Assay for guinea pig Sigma Receptor, Non-selective Binding (AID 2283367). In outline:
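Membranes from guinea pig brain incubated with radioligand and test chemical for 1 h, then filtered and scintillation-counted. Duplicate primary testing at 25 uM, with concentration-series follow-up for actives.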

Test [10] deals with guinea pig Dopamine Transporter (DAT), gene 100714898. The test can be described thus: NVS_TR_gDAT: NovaScreen (NVS) Transporter Assay for guinea pig Dopamine Transporter (DAT) (AID 2283369).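 Also: active compounds lower bound radioligand signal relative to DMSO.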 An outline of the steps: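 Scintillation counts of filter-retained radioligand report binding to guinea pig striatal membranes after 2 h. Activity scored as signal loss relative to DMSO, first at 25 uM in duplicate, then in concentration series to 50 uM.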

For test [11], the target named is human Serotonin Transporter (SERT), SLC6A4 (gene 6532) (UniProt P31645). As to the kind of experiment: NVS_TR_hSERT: NovaScreen (NVS) Transporter Assay for human Serotonin Transporter (SERT) (AID 2283372). An outline of the steps: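 Human platelet membrane preparation; displacement of radioligand from serotonin transporter measured after 1 h by filtration and scintillation counting. Single 25 uM duplicate screen, then concentration series for actives, with DMSO as negative baseline.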
Sequence of human Serotonin Transporter (SERT), SLC6A4 (gene 6532) (P31645 whole entry, looked up): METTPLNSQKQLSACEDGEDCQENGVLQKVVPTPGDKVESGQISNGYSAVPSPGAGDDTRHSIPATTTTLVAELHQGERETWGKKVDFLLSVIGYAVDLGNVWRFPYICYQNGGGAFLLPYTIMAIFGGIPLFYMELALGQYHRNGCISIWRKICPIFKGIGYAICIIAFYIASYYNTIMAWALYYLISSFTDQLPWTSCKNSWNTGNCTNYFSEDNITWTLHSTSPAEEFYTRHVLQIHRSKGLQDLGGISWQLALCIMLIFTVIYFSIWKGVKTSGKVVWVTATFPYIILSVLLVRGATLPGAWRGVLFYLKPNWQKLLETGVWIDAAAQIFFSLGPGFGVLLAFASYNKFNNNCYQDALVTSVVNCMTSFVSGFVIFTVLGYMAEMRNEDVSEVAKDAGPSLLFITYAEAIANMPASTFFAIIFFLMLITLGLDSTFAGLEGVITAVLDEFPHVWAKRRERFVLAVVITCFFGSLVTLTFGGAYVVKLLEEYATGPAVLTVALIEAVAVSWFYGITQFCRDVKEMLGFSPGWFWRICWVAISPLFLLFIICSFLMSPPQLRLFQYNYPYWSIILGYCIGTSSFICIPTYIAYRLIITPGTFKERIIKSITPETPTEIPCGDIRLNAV

Test [12] deals with rat Serotonin Transporter (SERT), Slc6a4 (gene 25553) (UniProt P31652). As to the kind of experiment: NVS_TR_rSERT: NovaScreen (NVS) Transporter Assay for rat Serotonin Transporter (SERT) (AID 2283375). An outline of the steps:
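Filtration-based radiodetection quantified loss of specific radioligand binding in rat forebrain membranes after 1 hour of chemical exposure, relative to DMSO. Chemicals were first tested in duplicate at 25 uM.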

Test [13] has as its target mouse Estrogen Receptor alpha (Era), Esr1 (gene 13982) (UniProt P19785). As to the kind of experiment: NVS_NR_mERa: NovaScreen (NVS) Nuclear Receptor Binding Assay for mouse Estrogen Receptor alpha (Era) (AID 2283378).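 Also: hit means loss of bound radioligand signal relative to DMSO.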 An outline of the steps:
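Extracted mouse Era incubated with tritiated or iodinated radioligand plus test chemical, 18 h. Bound fraction separated on filters, counted by scintillation. DMSO = negative control/baseline; duplicate single-point at 25 uM, then concentration-response follow-up.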

For test [14], the target named is Glucocorticoid receptor (Homo sapiens) (UniProt P04150). The test can be described thus: NVS_NR_hGR: NovaScreen (NVS) Nuclear Receptor Binding Assay for human Glucocorticoid Receptor (GR) (AID 2283363).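 Also: activity is loss of specific radioligand binding signal relative to DMSO.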 In outline: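 Filter scintillation readout of tritiated/iodinated radioligand displaced by test chemical; cell-free extracted protein; 16 h. DMSO = negative control/baseline. Duplicate single-point 25 uM screen, then concentration-response on actives.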
Sequence of Glucocorticoid receptor (Homo sapiens) (P04150 whole entry, looked up): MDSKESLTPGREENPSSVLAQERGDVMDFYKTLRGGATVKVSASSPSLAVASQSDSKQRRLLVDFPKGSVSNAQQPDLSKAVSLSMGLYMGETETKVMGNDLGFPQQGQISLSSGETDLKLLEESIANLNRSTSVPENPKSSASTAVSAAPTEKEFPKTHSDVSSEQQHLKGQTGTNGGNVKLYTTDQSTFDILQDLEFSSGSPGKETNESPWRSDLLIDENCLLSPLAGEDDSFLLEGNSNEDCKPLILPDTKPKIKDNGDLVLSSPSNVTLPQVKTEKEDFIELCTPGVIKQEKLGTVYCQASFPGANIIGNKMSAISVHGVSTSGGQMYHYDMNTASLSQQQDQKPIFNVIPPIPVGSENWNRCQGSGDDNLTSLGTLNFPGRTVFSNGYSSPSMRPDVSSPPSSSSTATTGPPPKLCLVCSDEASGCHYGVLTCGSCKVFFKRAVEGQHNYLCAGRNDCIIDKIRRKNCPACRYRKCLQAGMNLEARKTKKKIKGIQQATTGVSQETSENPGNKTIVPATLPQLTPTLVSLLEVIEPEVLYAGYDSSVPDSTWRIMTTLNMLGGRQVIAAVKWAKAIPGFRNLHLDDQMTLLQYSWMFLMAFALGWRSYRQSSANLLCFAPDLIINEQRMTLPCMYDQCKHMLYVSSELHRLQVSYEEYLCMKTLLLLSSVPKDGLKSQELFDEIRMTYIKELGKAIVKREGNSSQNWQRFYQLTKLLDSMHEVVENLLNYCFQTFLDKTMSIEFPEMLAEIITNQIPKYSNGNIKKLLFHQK

Test [15] has as its target rat Androgen Receptor (AR), Ar (gene 24208) (UniProt P15207). As to the kind of experiment: NVS_NR_rAR: NovaScreen (NVS) Nuclear Receptor Binding Assay for rat Androgen Receptor (AR) (AID 2283366). An outline of the steps:
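Actives from a duplicate single-concentration (25 uM) primary run went on to concentration series. Displacement of radioligand was counted by filtration and scintillation, 18 h post-dose, using prostate extracts from testosterone-pretreated rats, with DMSO as baseline.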

Test [16] has as its target Agonist Androgen Response Element (ARE), AR (gene 367) (UniProt P10275). The test can be described thus: OT_AR_ARELUC_AG_1440: Odyssey Thera (OT) 24-hour CHO-K1 Luciferase Assay for Agonist Androgen Response Element (ARE) (AID 2283379). An outline of the steps:
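Gain-of-signal reporter endpoint: cells (CHO-K1, hamster) are treated 24 h, luciferin/ATP reagent added, and luminescence compared with DMSO baseline.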

Sequence of human Peroxisome Proliferator-activated Receptor alpha (PPARa), PPARA (gene 5465) (Q07869 whole entry, looked up): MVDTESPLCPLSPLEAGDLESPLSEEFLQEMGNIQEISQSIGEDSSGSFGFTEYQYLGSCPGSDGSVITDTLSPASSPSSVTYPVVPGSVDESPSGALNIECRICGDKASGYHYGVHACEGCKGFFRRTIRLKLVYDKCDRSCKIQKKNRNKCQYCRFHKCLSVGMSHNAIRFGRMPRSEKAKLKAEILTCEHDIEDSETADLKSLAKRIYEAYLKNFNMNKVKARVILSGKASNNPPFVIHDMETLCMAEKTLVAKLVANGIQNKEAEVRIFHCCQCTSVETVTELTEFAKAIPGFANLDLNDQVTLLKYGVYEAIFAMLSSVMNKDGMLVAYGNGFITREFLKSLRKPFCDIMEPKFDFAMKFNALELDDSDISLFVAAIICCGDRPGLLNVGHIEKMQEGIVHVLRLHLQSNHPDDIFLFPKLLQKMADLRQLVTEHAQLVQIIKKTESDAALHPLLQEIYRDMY
Sequence of Retinoic acid receptor alpha (Homo sapiens) (P10276 whole entry, looked up): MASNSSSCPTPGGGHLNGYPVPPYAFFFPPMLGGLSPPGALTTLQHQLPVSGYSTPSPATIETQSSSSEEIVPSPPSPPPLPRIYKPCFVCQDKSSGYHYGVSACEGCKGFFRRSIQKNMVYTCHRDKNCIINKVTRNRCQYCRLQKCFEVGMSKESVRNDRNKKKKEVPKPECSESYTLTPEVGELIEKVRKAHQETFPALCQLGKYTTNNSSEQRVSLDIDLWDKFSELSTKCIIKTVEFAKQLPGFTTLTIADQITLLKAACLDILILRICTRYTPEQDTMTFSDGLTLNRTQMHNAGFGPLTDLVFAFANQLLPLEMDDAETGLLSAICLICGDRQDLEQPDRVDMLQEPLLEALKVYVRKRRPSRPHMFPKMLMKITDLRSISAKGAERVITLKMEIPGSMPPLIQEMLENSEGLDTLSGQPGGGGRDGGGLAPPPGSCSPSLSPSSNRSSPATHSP
Sequence of human Thyroid Receptor Alpha (TRa), THRA (gene 7067) (P10827 whole entry, looked up): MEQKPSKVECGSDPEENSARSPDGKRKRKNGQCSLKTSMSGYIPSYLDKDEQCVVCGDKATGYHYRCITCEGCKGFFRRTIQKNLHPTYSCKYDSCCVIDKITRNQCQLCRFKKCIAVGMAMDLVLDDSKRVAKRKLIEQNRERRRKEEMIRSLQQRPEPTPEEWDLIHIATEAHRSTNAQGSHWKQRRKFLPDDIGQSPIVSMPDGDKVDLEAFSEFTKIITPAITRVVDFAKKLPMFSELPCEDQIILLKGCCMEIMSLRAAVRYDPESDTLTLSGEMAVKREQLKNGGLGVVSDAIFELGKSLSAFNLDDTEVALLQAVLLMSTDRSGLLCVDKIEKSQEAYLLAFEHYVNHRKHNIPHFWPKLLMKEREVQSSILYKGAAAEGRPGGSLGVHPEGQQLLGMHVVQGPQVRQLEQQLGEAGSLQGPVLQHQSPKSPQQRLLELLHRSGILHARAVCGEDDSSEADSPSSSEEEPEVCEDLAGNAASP
Sequence of PGR (gene 5241) (P06401 whole entry, looked up): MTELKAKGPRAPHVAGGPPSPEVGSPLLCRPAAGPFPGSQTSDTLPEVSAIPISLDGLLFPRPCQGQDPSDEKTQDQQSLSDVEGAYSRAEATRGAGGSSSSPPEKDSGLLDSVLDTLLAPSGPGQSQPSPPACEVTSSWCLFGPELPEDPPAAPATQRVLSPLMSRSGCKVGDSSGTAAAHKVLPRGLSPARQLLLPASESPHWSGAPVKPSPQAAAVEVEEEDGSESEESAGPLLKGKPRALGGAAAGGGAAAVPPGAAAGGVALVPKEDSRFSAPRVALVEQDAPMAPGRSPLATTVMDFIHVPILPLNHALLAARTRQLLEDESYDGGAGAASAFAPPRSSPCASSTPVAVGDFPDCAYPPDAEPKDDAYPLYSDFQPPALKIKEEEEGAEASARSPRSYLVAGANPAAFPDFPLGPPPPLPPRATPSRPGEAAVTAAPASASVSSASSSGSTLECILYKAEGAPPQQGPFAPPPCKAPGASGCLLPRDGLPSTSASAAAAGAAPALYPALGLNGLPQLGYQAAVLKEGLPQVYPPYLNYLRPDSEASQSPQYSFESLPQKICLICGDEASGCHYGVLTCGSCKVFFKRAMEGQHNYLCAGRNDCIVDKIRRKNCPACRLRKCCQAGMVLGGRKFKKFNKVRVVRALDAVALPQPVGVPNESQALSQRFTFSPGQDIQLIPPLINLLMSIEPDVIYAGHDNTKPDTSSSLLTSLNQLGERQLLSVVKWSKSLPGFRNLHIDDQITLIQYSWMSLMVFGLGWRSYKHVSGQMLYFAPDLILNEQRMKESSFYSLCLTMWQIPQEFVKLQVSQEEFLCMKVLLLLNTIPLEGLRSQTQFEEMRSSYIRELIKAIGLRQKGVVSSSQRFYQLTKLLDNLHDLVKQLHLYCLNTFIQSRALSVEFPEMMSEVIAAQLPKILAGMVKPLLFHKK
Sequence of guinea pig Sigma Receptor, Non-selective Binding, SIGMAR1 (gene 100135589) (Q60492 whole entry, looked up): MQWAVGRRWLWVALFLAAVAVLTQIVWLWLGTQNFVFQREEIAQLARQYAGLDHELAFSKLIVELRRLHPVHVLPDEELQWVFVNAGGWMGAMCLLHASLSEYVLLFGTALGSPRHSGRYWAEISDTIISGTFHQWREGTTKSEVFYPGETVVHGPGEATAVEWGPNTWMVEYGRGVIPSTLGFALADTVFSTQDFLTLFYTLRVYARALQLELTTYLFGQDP

Take `O=S(=O)(O)C(F)(F)C(F)(F)C(F)(F)C(F)(F)C(F)(F)C(F)(F)C(F)(F)C(F)(F)F`: the AC50 (usually the concentration at which the activity in the assay is half-maximal) is 11.2 µM (active) in test [1]; 20.2 µM (active) [middle of 4 runs] in test [2]; 12 µM (active) in [3]; 39.6 µM (active) in test [4]; 16.9 µM (active) [middle of 6 runs] in test [5]. The compound was classed as inactive in test [1] and in [6].
As for `CC1(c2ccc(Oc3ccccc3)cc2)OC(=O)N(Nc2ccccc2)C1=O` (stereo not given), the call in test [7], in [5] and in [8] was inactive.
On to `COP(=S)(OC)Oc1ccc([N+](=O)[O-])cc1`, for which the AC50 is 10.3 µM (active) in test [2]; 4.69 µM (active) in [9]; 20.1 µM (active) in test [10]; 11.3 µM (active) in test [11]; 12.6 µM (active) in test [12]. Further, the compound was called inactive in test [3], in test [13] and in test [8].
For `COP(=O)(OC)OC=C(Cl)Cl`, the compound was called inactive in [2], in test [3] and in test [8]. Further, in [5], the AC50 is 6.97 µM (active).
Regarding `O=C(O)C(F)(F)C(F)(F)C(F)(F)C(F)(F)C(F)(F)C(F)(F)C(F)(F)F`, the outcome in [1], in test [2] and in test [8] was inactive.
On to `COC(=O)c1ccccc1S(=O)(=O)NC(=O)Nc1nc(C)nc(OC)n1`, for which, in test [7], the compound was classed as inactive.
Regarding `COP(=S)(OC)Oc1ccc(SC)c(C)c1`, the result in test [2] and in test [8] was inactive. In addition, the AC50 in test [9] is 11.2 µM (active).
Turning to `CC1(C)C(C=C(Cl)Cl)C1C(=O)OC(C#N)c1ccc(F)c(Oc2ccccc2)c1` (stereo not given), the compound was classed as inactive in [7], in test [3], in test [5] and in [8]. Also, in [14], the AC50 is 7.25 µM (active).
On to `O=S1OCC2C(CO1)C1(Cl)C(Cl)=C(Cl)C2(Cl)C1(Cl)Cl` (stereo not given), for which the call in test [7], in test [2], in [15] and in [5] was inactive. In addition, the figures for the concentration at half-maximal activity (AC50) in [14] and in [10] were 2.29 µM (active) and 17.7 µM (active), respectively.
`O=C(O)CCCOc1ccc(Cl)cc1Cl`: the outcome in [2], in test [15], in test [5], in test [16] and in test [8] was inactive.
